ID4 SMM: binds human ID4 protein on microarray; P47928; small molecule microarray, Flag-ID4 binding, fluorescence F/B; calls only; 1.2% of 31,000 active; AID 624137; call rule not given here;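 note: a binder raises fluorescence above local background on the spot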
Target sequence (P47928 whole entry, looked up): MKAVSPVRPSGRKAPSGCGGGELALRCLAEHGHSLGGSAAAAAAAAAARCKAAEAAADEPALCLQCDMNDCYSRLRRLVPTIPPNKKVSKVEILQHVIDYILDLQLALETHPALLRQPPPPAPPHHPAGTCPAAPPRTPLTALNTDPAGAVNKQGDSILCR
STK33 kin inh: human STK33 kinase inhibition | ADP-Glo luminescence, MBP substrate | 0.44% of 27,000 active | AID 2322 | Q9BYT3 | inhibition, % at 12.5 µM; in the data active = inhibition above about 20%; inconclusive = no clear call, values can overlap the other calls
p53 PUMA act: re-activators of the mutant p53 pathway | AID 624151 | SW480 PUMA-promoter luciferase, p53 mutant reactivation | activation, % at 9.98 µM | 1.5% of 28,000 active; in the data active = activation above about 52%; inconclusive = no clear call, values can overlap the other calls
* marks the source's active call; other numbers are inactive results; i = inactive; u = inconclusive; x = not tested or not shown; + = active, no number. Compounds with a hit are over-represented: about 2% of the library has one in this group of screens.

SMILES	ID4 SMM	STK33 kin inh	p53 PUMA act
NCCNS(=O)(=O)c1cccc2cnccc12	x	44*	x
C[C@@H]1CCCCO[C@H](CN(C)C(=O)CCCN(C)C)[C@@H](C)CN([C@H](C)CO)C(=O)c2cc(NS(=O)(=O)c3ccccc3)ccc2O1	i	-4	5
CCCn1nnc(NC(=O)COc2ccccc2Cl)n1	i	5	64*
C=CCNC(=O)[C@@H]1[C@H]2C(=O)O[C@H](c3ccccc3)[C@H](c3ccccc3)N2[C@H](c2ccccc2OCCO)[C@@]12C(=O)Nc1ccc(C#CCCO)cc12	x	5	x
CC(C)(O)[C@@H]1Cc2cc3ccc(=O)oc3cc2O1	i	1	54*
CCc1c(C)sc(NC(=S)Nc2cc(OC)c(Cl)cc2OC)c1C(=O)OC	i	0	7
Cc1ccc(NC(=O)COc2ccc(CO)cc2Br)cc1	i	-3	-19
Cc1cc(=O)oc2cc(NC(=S)NCc3ccccn3)ccc12	i	2	81*
C=C(C(=O)/C=C/C(C)(C)O)C1CC2O[C@]2(C)C(=O)[C@H]1OC(=O)CC(C)C (some centres not stated)	x	4	-88
C/C=C/c1ccc2c(c1)O[C@H](CN(C)S(=O)(=O)c1ccc(F)cc1)[C@H](C)CN([C@H](C)CO)S2(=O)=O	i	x	-13
CCN(CC(=O)O)S(=O)(=O)c1ccc(Cl)cc1	i	3	9
C[C@@H]1CCCCO[C@@H](CN(C)C(=O)CCCN(C)C)[C@@H](C)CN([C@H](C)CO)C(=O)c2cc(NS(=O)(=O)c3ccccc3)ccc2O1	+	2	3
COc1ccc(C(=O)N(Cc2nc(-c3ccc(Cl)cc3)no2)C(C)C)cc1[N+](=O)[O-]	i	3	12
COc1cc(C2OCC3C(c4cc(OC)c(OC)c(OC)c4)OCC23)cc(OC)c1OC (configuration not stated)	i	-2	-7
COc1c(N2CCNC(C)C2)c(F)cc2c(=O)c(C(=O)O)cn(C3CC3)c12 (configuration not stated)	+	3	x
COC(=O)c1ccc(C)c(NC(=O)CN(c2ccc(Cl)c(Cl)c2)S(C)(=O)=O)c1	i	2	0
O=S(=O)(c1cccc2cccnc12)N1CCN(Cc2cccc(OCCO)c2)CC1	x	-1	x
Cc1nonc1OCCNc1cc(N2CCCC2)ccc1[N+](=O)[O-]	i	6	89*
COc1ccc(-n2c(SCC(=O)Nc3ccc(Cl)cc3Cl)nnc2-c2ccncc2)cc1	i	3	7
O=c1n(-c2ccc(F)cc2)nc2n1CCCN2	i	x	67*
C/C=C(/C)C(=O)O[C@H]1[C@H](OC(=O)/C=C/c2ccccc2)[C@@]23C(CC1(C)C)[C@]1(CCC4[C@@]5(C)CC[C@H](O[C@@H]6O[C@H](C(=O)O)[C@@H](O)[C@H](O[C@@H]7O[C@H](CO)[C@H](O)[C@H](O)[C@H]7O[C@@H]7O[C@@H](C)[C@H](O)[C@@H](O)[C@H]7O[C@@H]7OC[C@](O)(CO)[C@H]7O)[C@H]6O[C@@H]6O[C@H](CO)[C@H](O)[C@H](O)[C@H]6O)C(C)(C)C5CC[C@@]4(C)[C@]1(C)C[C@H]2O)O[C@H]3O (some centres not stated)	x	-2	x
Cc1nonc1OCCNc1cc(N2CCOCC2)ccc1[N+](=O)[O-]	i	-9	20
CN(c1cccc(NC(=O)c2ccc(CN3CCOCC3)cc2)c1)S(C)(=O)=O	i	0	-3
Cc1ccccc1C(=O)Nc1ccc(OCC(=O)O)cc1	+	0	-8
Cc1ccc2oc(-c3ccc(Cl)c(NC(=O)COc4ccc(C)c(C)c4)c3)nc2c1	i	3	-9
SMILES	ID4 SMM	STK33 kin inh	p53 PUMA act
COc1ccccc1NC(=O)CSc1nnc(-c2ccc(Cl)cc2)o1	i	6	89*
O=C(COc1ccc(Br)cc1CO)Nc1ccccc1	i	2	127*
CC1(C)NC(=O)N(CCCOc2ccccc2CO)C1=O	i	2	16
C[C@@H]1CN([C@@H](C)CO)C(=O)c2cc(-c3cccnc3)cnc2O[C@H]1CN(C)C	+	x	x
CCN(CC)CCCC(C)Nc1c2ccc(Cl)cc2nc2ccc(OC)cc12 (configuration not stated)	x	33*	-18
COc1ccc(NC(=O)COc2ccccc2CO)cc1	i	0	25
COc1ccccc1NC(=O)COc1ccc(Br)cc1CO	i	-7	37
OC(COc1ccc(Cl)cc1)Cn1cnc(-c2ccccc2)c1 (configuration not stated)	i	21*	-1
O=C(CS(=O)c1ccccc1[N+](=O)[O-])Nc1cccc(C(F)(F)F)c1 (configuration not stated)	i	-1	71*
Cc1nc(SCC(=O)c2ccccc2)c2sc3nc4c(cc3c2n1)COC(C)(C)C4	i	1	91*
C[C@H](CO)N1C[C@H](C)[C@@H](CN(C)C(=O)Nc2cc(F)ccc2F)Oc2cc(C#CC3CCCC3)ccc2S1(=O)=O	i	x	x
COc1ccccc1OCC(=O)Nc1oc(-c2ccccc2)c(-c2ccccc2)c1C#N	+	-3	-13
COc1ccc2c(=O)c(CC(=O)O)coc2c1	i	2	x
COC(=O)CCCCCCC(=O)Nc1ccc(C=O)cc1	i	x	x
C[C@@H]1CC(=O)c2c(ccc3c2C(=O)c2cccc(O)c2C3=O)C1	i	9	x
CCC(C)[C@H]1C(=O)O[C@H](C(C)C)C(=O)N(C)[C@@H](C(C)C)C(=O)O[C@H](C(C)C)C(=O)N(C)[C@@H](C(C)C)C(=O)O[C@H](CC(C)C)C(=O)N1C (some centres not stated)	x	-5	x
COc1ccc(NC(=O)NCc2ccc(C(=O)O)cc2)c(OC)c1	+	-1	-7
C[C@H](CO)N1C[C@H](C)[C@H](CN(C)C(=O)Nc2ccccc2)Oc2ccc(NC(=O)CCCN(C)C)cc2C1=O	i	-1	6
O=C(CSc1nc2nc3c(cc2c(=O)n1-c1ccccc1)CCCC3)Nc1ccc(Cl)cc1	i	2	-25
c1ccc(CCn2c3ccccc3c3nnc(SCc4ccc5nonc5c4)nc32)cc1	i	2	61*
C[C@@H]1CN([C@H](C)CO)C(=O)c2cc(-c3cccnc3)cnc2O[C@@H]1CN(C)Cc1ccc(Oc2ccccc2)cc1	x	x	-11
O=C(CSc1ccc(Cl)cc1)Nc1cccc(-c2nnc(-c3ccco3)o2)c1	i	4	122*
O=C(Nc1ccccc1C(=O)NCc1ccco1)c1ccccc1Cl	i	-1	0
O=c1[nH]c(SCc2ccccc2[N+](=O)[O-])nc2ccccc12	i	-4	10
C[C@@H]1CN([C@@H](C)CO)C(=O)c2cc(NC(=O)CCCN(C)C)ccc2O[C@@H]1CN(C)S(=O)(=O)c1cccs1	x	0	x
SMILES	ID4 SMM	STK33 kin inh	p53 PUMA act
CCc1ccc(CCC(=O)Nc2ccc(I)cc2)o1	i	0	13
C[C@H]1CC[C@@H]2[C@@H](C(=O)c3c(O)c([C@]4(O)CC[C@@H](O)[C@H]5O[C@H]54)cn(O)c3=O)[C@@H](C)C=C[C@H]2C1	x	-5	x
CC(CNc1ccccc1)C(=Nc1ccccc1)Nc1ccccc1 (configuration not stated)	x	8	x
COc1ccc(OC)c(NC(=O)Cc2ccc(OC)c(OC)c2)c1	i	2	-6
CCCCC/C=C\C/C=C\CCCCCCCC(=O)NCC(=O)O	+	0	x
CCCn1c2ccccc2c2nnc(SCCC(=O)O)nc21	i	-1	7
Cc1cc(Cl)ccc1OCC(=O)Nc1cccc(NC(=O)c2ccccc2Cl)c1	i	-4	38
FC(F)(F)c1ccnc(NCCNC(=S)NCc2ccco2)n1	i	x	-15
O=C(COc1ccc(CO)cc1)Nc1ccc(F)cc1	i	5	23
Cn1cnc2nc(NCCO)nc(NCc3ccccc3)c21	i	0	-10
O=C(CSc1nc(-c2ccccc2)cc(C(F)(F)F)n1)Nc1cccc(Cl)c1Cl	i	1	-18
